SMILES strings stand for the structures. Inconclusive results are not listed. Where a call stands in place of a potency, no number is given. Calls of active or inactive are those of the source. Calls follow the shape of the dose curve; as a rule, active = well fitted cell-killing curve with a large enough effect; inconclusive = small, poorly fitted or top-dose-only effect; inactive = flat fitted curve, though single readings scatter.
Potency is read from the fitted curve at half-maximal effect.

This assay in a line: Cell Viability - LYMP1-002 - Assay at 16 hr (AID 948). The following applies: LYMP1-002 lymphoblastoid cell viability; series mostly up to 92.2 µM. An excerpt:
NIH Chemical Genomics Center [NCGC]
NIH Molecular Libraries Screening Centers Network [MLSCN]
National Institutes of Environmental Health Sciences [NIEHS]
National Toxicology Program [NTP]
We have developed a 1536-well cell-based assay for quantitative high throughput screening (qHTS) against a number of cell lines to determine in vitro cytotoxicity of small molecules. This particular assay uses a human lymphoblastoid cell line (LYMP1-002) purchased from Coriell Institute for Medical Research.
NCGC Assay Protocol Summary:
The CellTiter-Glo luminescent cell viability assay (Promega) is a homogeneous method to measure the number of viable cells in culture. The end point readout of this assay is based on quantitation of intracellular ATP, an indicator of metabolic activity, using the luciferase reaction. Luciferase catalyzes the oxidation of beetle Luciferin to oxyluciferin and light in the presence of ATP. The luminescent signal is proportional to amount of ATP present.
Using the CellTiter-Glo luminescent cell viability assay, the amount of cellular ATP was measured in the lymphoblastoid cell line with complete culture medium following compound treatment for 16 hours. The assay was performed in opaque white Kalypsys 1536-well plates. In the screen, tetraoctylammonium bromide was used as positive control. Library compounds were measured for their ability to cause acute toxicity in the cell line, as reflected by a decrease in intracellular ATP levels, in a concentration-dependent manner. […] AC50 values were determined from concentration-response data modeled with the standard Hill equation.
qHTS protocol for CellTiter Glo lymphoblastoid cellular assay
[Step] [Parameter] [Value] [Description]
1. Reagent; 5 uL; 2500 lymphoblastoid cells/well
2. Time; 5 hr; 37 C incubation
4. Controls; 23 nL; Tetraoctylammonium bromide 6.4pM to 92 uM
5. Time; 16 hr; 37 C incubation
6. Reagent; 5 uL; CellTiter Glo reagent
7. Time; 30 min; Room Temperature
8. Detection; Luminescence; Viewlux plate reader
Keywords: cell viability, cytotoxicity, lymphoblastoid cell line, luminescence, NTPHTS, NTPHTS_NCGC, NIEHS, DSSTox, MLSMR, MLSCN, NIH Roadmap, qHTS, NCGC
On to `CCc1cc(C(N)=S)ccn1`, for which the Potency result was “inactive”.
As to `Cc1noc(NS(=O)(=O)c2ccc(N)cc2)c1C`, the Potency result was “inactive”.
The value for `CC[C@H](C)C(=O)O[C@H]1C[C@@H](C)C=C2C=C[C@H](C)[C@H](CC[C@@H]3C[C@@H](O)CC(=O)O3)[C@H]21` was “inactive”; that for `NC(N)=NC(N)=NCCc1ccccc1` was “inactive”; that for `O=C(O)c1cc(=O)[nH]c(=O)[nH]1` was “inactive”.
Turning to `CC1=NN(c2ccccc2)C(=O)C1`, the Potency entry is “inactive”.
The value for `Cc1ncc([N+](=O)[O-])n1CCO` was “inactive”; that for `CN(C)c1ccc(C(=C2C=CC(=[N+](C)C)C=C2)c2ccc(N(C)C)cc2)cc1` was 6.31 µM (active); that for `C[C@]12C=CC(=O)C=C1CC[C@@H]1[C@@H]2C(=O)C[C@@]2(C)[C@H]1CC[C@]2(O)C(=O)CO` was “inactive”.
On to `O=C(N[C@H](CO)[C@H](O)c1ccc([N+](=O)[O-])cc1)C(Cl)Cl`, for which the Potency result was “inactive”.
As for `NNC(=O)c1ccncc1`, the Potency result is “inactive”.
Consider `COc1ccc2cc3[n+](cc2c1OC)CCc1cc2c(cc1-3)OCO2`, for which the Potency entry is “inactive”.
The value for `Cc1ccnc2c1NC(=O)c1cccnc1N2C1CC1` was “inactive”; that for `N=C(N)c1ccc(OCCCCCOc2ccc(C(=N)N)cc2)cc1` was “inactive”.
The value for `Cc1nnc(NS(=O)(=O)c2ccc(N)cc2)s1` was “inactive”; that for `Cc1cc(NS(=O)(=O)c2ccc(N)cc2)no1` was “inactive”.

Source of the values: PubChem BioAssay (NCATS).
